# Measured values published in PubChem BioAssay AID1345085 (National Center for Advancing Translational Sciences (NCATS), 2018).
# Inconclusive results are not listed. Activity calls are given as the source filed them. The call rests on the fitted dose curve; in most records, active means well fitted cell-killing curve with a large enough effect; inconclusive means small, poorly fitted or top-dose-only effect, or effect the other way; inactive means no such curve, though single readings can be large or run the other way.
# Tested on: SKOV3
# Experiment: Confirmatory qHTS for gynecologic anti-cancer compounds from libraries of approved drugs and bioactive compounds; further: nearly all actives have a fitted effect of over 55% in size
# Conditions: gynecologic cancer cell panel viability, ATPlite luminescence, 48 h; series mostly up to 57.6 µM
# Method in brief: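 ATP-based luminescent viability (ATPlite) after 48 h drug treatment at 37 °C, 5% CO2, across 57.5 uM–0.977 nM in 1:3 steps. Cells seeded at 1,000 per well 16 h beforehand; IC50 values computed, HEK 293T as selectivity control.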
# Potency means the concentration at half of the fitted maximal effect.
row,Structure (SMILES),Potency
1,CCC1C(=O)N(C)c2cnc(Nc3ccc(C(=O)NC4CCN(C)CC4)cc3OC)nc2N1C1CCCC1 (configuration not stated),0.109 µM (active)
2,CC(C)Nc1cc(-c2c[nH]c(C(=O)N[C@H](CO)c3cccc(Cl)c3)c2)c(Cl)cn1,inactive
3,CN(C)C(CCOc1cccc2ccccc12)c1ccccc1 (configuration not stated),inactive
4,COc1ccc(CCC(=O)c2c(O)cc(O[C@@H]3O[C@H](CO)[C@@H](O)[C@H](O)[C@H]3O[C@@H]3O[C@@H](C)[C@H](O)[C@@H](O)[C@H]3O)cc2O)cc1O,inactive
5,CC[C@H](CC#N)OC(=O)N[C@@H](C)c1cccc(NC(=O)Nc2ccc(-c3cnco3)c(OC)c2)c1,inactive
6,CC(C)CC(=O)Nc1n[nH]c2c1CN(C(=O)C1CCN(C)CC1)C2(C)C,inactive
7,Cn1cc(-c2[nH]c3cc(NC(=O)[C@H](N)C4CCCCC4)cc4c3c2C=NNC4=O)cn1,0.968 µM (active)
8,CC(C)n1nc(-c2cc3cc(O)ccc3[nH]2)c2c(N)ncnc21,3.85 µM (active)
9,CCCc1nn(C)c2c(=O)[nH]c(-c3cc(S(=O)(=O)N4CCN(C)CC4)ccc3OCC)nc12,inactive
10,CC(C)(C(=O)NCC(F)(F)C(F)(F)F)C(=O)NC1C(=O)Nc2ccccc2-c2ccccc21 (configuration not stated),inactive
11,Cc1ccc(NC(=O)c2ccc(CN3CCN(C)CC3)cc2)cc1Nc1nccc(-c2cccnc2)n1,inactive
12,CNC(=O)c1ccccc1Nc1nc(Nc2ccc(N3CCOCC3)cc2OC)ncc1Cl,6.85 µM (active)
13,CCCCc1nc2cc(/C=C/C(=O)NO)ccc2n1CCN(CC)CC,0.769 µM (active)
14,Cc1cnc(Nc2ccc(F)cc2Cl)nc1-c1c[nH]c(C(=O)NC(CO)c2cccc(Cl)c2)c1 (configuration not stated),inactive
15,COC(C(=O)N1Cc2[nH]nc(NC(=O)c3ccc(N4CCN(C)CC4)cc3)c2C1)c1ccccc1 (configuration not stated),inactive
16,O=C(O)c1ccc(Nc2ncc3c(n2)-c2ccc(Cl)cc2C(c2c(F)cccc2F)=NC3)cc1,inactive

row,Structure (SMILES),Potency
1,O=C(/C=C/c1cccc(S(=O)(=O)Nc2ccccc2)c1)NO,1.88 µM (active)
2,O=C(Nc1cn[nH]c1-c1nc2ccc(CN3CCOCC3)cc2[nH]1)NC1CC1,7.69 µM (active)
3,C[C@@]1(C(=O)Nc2ccc(F)nc2)CCCN1c1nc(Nc2cc(C3CC3)[nH]n2)c2cccn2n1,3.43 µM (active)
4,CC[C@@]1(O)C(=O)OCc2c1cc1n(c2=O)Cc2cc3c(CN(C)C)c(O)ccc3nc2-1,0.544 µM (active)
5,CCC(=O)N1CCN(c2ccc(-n3c(=O)ccc4cnc5ccc(-c6cnc7ccccc7c6)cc5c43)cc2C(F)(F)F)CC1,0.0044 µM (active)
6,Cc1csc(NC(=O)c2sc3nc4c(c(C(F)(F)F)c3c2N)CCC4)n1,1.53 µM (active)
7,CCCCN(CCCC)CC(O)c1cc(Cl)cc2c1-c1ccc(Cl)cc1/C2=C/c1ccc(Cl)cc1 (configuration not stated),inactive
8,C[C@]12CCC(=O)C=C1CC[C@@H]1[C@@H]2[C@@H](O)C[C@@]2(C)[C@H]1CC[C@]2(O)C(=O)CO,inactive
9,O=C(O)C1(Cc2cccc(Nc3nccs3)n2)CCC(Oc2cccc(Cl)c2F)CC1 (configuration not stated),inactive
10,COc1cc2c(NC3CCN(C(C)C)CC3)nc(C3CCCCC3)nc2cc1OCCCN1CCCC1,30.6 µM (active)
11,C=CC(=O)Nc1cc2c(Nc3ccc(F)c(Cl)c3)ncnc2cc1OCCCN1CCOCC1,24.3 µM (active)
12,CCOC(=O)C1=C(C)NC2=C(C(=O)CC(C)(C)C2)C1c1ccc(-c2ccccc2)cc1 (configuration not stated),inactive
13,Nc1ccccc1NC(=O)c1ccc(CNC(=O)OCc2cccnc2)cc1,2.17 µM (active)
14,COc1cccc2c1C(=O)c1c(O)c3c(c(O)c1C2=O)C[C@@](O)(C(=O)CO)C[C@@H]3O[C@H]1C[C@H](N)[C@H](O)[C@H](C)O1,0.432 µM (active)
15,Cc1cnc(Nc2ccc(OCCN3CCCC3)cc2)nc1Nc1cccc(S(=O)(=O)NC(C)(C)C)c1,10.9 µM (active)
16,Nc1ccn([C@@H]2O[C@H](CO)[C@@H](O)C2(F)F)c(=O)n1,1.37 µM (active)
